Reference: PubChem BioAssay (NCATS)
Inconclusive results are not listed. The source made the active and inactive calls. The call rests on the fitted dose curve; in most records, active means well fitted curve in the direction sought with a large enough effect; inconclusive means small, poorly fitted or top-dose-only effect, or another doubt; inactive means no such curve, though single readings can be large; an effect the other way counts as inactive or inconclusive.

Experiments:
[1] = tested on: CRL-7250; assay: Cytotoxic Profiling of Annotated Libraries Using Quantitative High-Throughput Screening (AID 1296008); conditions: Five cell lines viability, CellTiter-Glo ATP luminescence, 48-72 h; max response: stronger effect = lower value; further: nearly all actives have a fitted effect of over 60% in size; further: potency means the concentration at half of the fitted maximal effect; on max response: on the % scale 0 is the no-effect control and ±100 the full control effect
How it was run: (§1)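 Compounds were pin-transferred onto cells and incubated 48 or 72 hr at 37 degree Celsius, 95% humidity. CellTiter-Glo was added, plates sat 10 min at room temperature, then ATP-coupled luminescence was imaged as the viability read-out.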

[2] = tested on: HEK293; assay: as above; conditions: Five cell lines viability, CellTiter-Glo ATP luminescence, 48-72 h; max response: stronger effect = lower value
How it was run: as §1

[3] = tested on: HaCat; assay: as above; conditions: Five cell lines viability, CellTiter-Glo ATP luminescence, 48-72 h; max response: stronger effect = lower value
How it was run: as §1

[4] = tested on: KB-3-1; assay: as above; conditions: Five cell lines viability, CellTiter-Glo ATP luminescence, 48-72 h; max response: stronger effect = lower value
How it was run: as §1

[5] = tested on: NIH3T3; assay: as above; conditions: Five cell lines viability, CellTiter-Glo ATP luminescence, 48-72 h; max response: stronger effect = lower value
How it was run: as §1

[6] = tested on: HACAT; assay: qHTS assay to identify novel small-molecules to repurpose for Merkel cell carcinoma treatment (AID 1296009); conditions: MCC and control cell lines, CellTiter-Glo viability, 72 h; at 44.8 µM (top of the series) unless noted; further: nearly all actives have a fitted effect of over 60% in size
How it was run: (§2)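 qHTS format: cells treated with library compounds in DMSO across 8 (NPC) or 11 (MIPE) concentrations. Readout after 72 hr at 37 degree celsius was CellTiter-Glo luminescence.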

[7] = tested on: NIH3T3; assay: as above; conditions: MCC and control cell lines, CellTiter-Glo viability, 72 h; at 44.8 µM (top of the series) unless noted
How it was run: as §2

[8] = tested on: C33A; assay: Primary qHTS to identify gynecologic anti-cancer compounds using libraries of approved drugs and bioactive compounds (AID 1345084); conditions: Gynecologic cancer cell panel viability, ATPlite luminescence, 48 h; series mostly up to 57.5 µM; further: on the % scale 0 is the no-effect control and ±100 the full control effect; nearly all actives have a fitted effect of over 55% in size
How it was run: (§3)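 48 h compound exposure at 37 C, 5% CO2; five-point qHTS. ATPlite luminescence readout of cell ATP.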

[9] = tested on: CAOV3; assay: as above; conditions: Gynecologic cancer cell panel viability, ATPlite luminescence, 48 h; series mostly up to 57.5 µM
How it was run: as §3

[10] = tested on: CASKI; assay: as above; conditions: Gynecologic cancer cell panel viability, ATPlite luminescence, 48 h; series mostly up to 57.5 µM
How it was run: as §3

[11] = tested on: Es-2; assay: as above; conditions: Gynecologic cancer cell panel viability, ATPlite luminescence, 48 h; series mostly up to 57.5 µM
How it was run: as §3

[12] = tested on: HeLa; assay: as above; conditions: Gynecologic cancer cell panel viability, ATPlite luminescence, 48 h; series mostly up to 57.5 µM
How it was run: as §3

[13] = tested on: Hek293T; assay: as above; conditions: Gynecologic cancer cell panel viability, ATPlite luminescence, 48 h, control line for the selectivity index; series mostly up to 57.5 µM
How it was run: as §3

[14] = tested on: JEG-3; assay: as above; conditions: Gynecologic cancer cell panel viability, ATPlite luminescence, 48 h; series mostly up to 57.5 µM
How it was run: as §3

[15] = tested on: OV90; assay: as above; conditions: Gynecologic cancer cell panel viability, ATPlite luminescence, 48 h; series mostly up to 57.5 µM
How it was run: as §3

[16] = tested on: PA-1; assay: as above; conditions: Gynecologic cancer cell panel viability, ATPlite luminescence, 48 h; series mostly up to 57.5 µM
How it was run: as §3

Cc1ccc(C)c(S(=O)(=O)n2cnc3ccccc32)c1
inactive: max response [1] -12.1% | max response [2] -10.9% | outcome [3] | outcome [4] | outcome [5] | outcome [6] | outcome [7] | Potency [8] | Potency [9] | outcome [10] | Potency [11] | Potency [12] | Potency [13] | Potency [14] | Potency [15] | Potency [16]

CC1CCC2(NC1)OC1C(O)C3C4CCC5CC(O[C@@H]6O[C@H](CO)[C@@H](O)[C@H](O)[C@H]6O[C@@H]6O[C@@H](C)[C@H](O)[C@@H](O)[C@H]6O)CCC5(C)C4CCC3(C)C1C2C (stereo partly drawn)
inactive: max response [1] -4.87% | max response [2] 2.08% | outcome [3] | max response [4] -0.386% | outcome [5] | outcome [6] inactive [at 17.4 µM] | outcome [7] inactive [at 17.4 µM] | Potency [8] | Potency [9] | outcome [10] | Potency [11] | Potency [12] | Potency [13] | Potency [14] | Potency [15] | Potency [16]

Nc1ncnc2c1C(=O)N(c1ccc(C3CCC(CC(=O)O)CC3)cc1)CCO2 (stereo not drawn)
inactive: max response [1] 2.41% | max response [2] -15.1% | outcome [3] | outcome [4] | outcome [5] | outcome [6] | outcome [7] | Potency [8] | Potency [9] | outcome [10] | Potency [11] | Potency [12] | Potency [13] | Potency [14] | Potency [15] | Potency [16]

Nc1ncnc2c1ncn2[C@H]1O[C@@H](C(=O)N2CCN(CC(=O)Nc3cccc4c3CNC4=O)CC2)[C@H](O)[C@@H]1O
inactive: outcome [1] | max response [2] 1.78% | outcome [3] | outcome [4] | outcome [5] | outcome [6] | outcome [7] | Potency [8] | Potency [9] | outcome [10] | Potency [11] | Potency [12] | Potency [13] | Potency [14] | Potency [15] | Potency [16]

CC(=O)OCC1OC(O[C@H]2CC[C@@]3(C)C(CC[C@]4(C)C3CC=C3[C@@H]5CC(C)(C)CC[C@]5(C(=O)O)CC[C@]34C)[C@]2(C)CO)C(O)C(O)C1OC1OC(C)C(O)C(OC2OCC(O)C(O)C2O)C1O (stereo partly drawn)
inactive: outcome [1] | max response [2] -5.43% | outcome [3] | outcome [4] | outcome [5] | outcome [6] inactive [at 9.27 µM] | outcome [7] inactive [at 9.27 µM] | activity change, negative = cytotoxicity [8] -0.849% [at 11.6 µM] | activity change, negative = cytotoxicity [10] 14.3% [at 11.6 µM] | activity change, negative = cytotoxicity [11] 2.8% [at 11.6 µM] | activity change, negative = cytotoxicity [12] 8.24% [at 11.6 µM] | activity change, negative = cytotoxicity [13] 6.88% [at 11.6 µM] | activity change, negative = cytotoxicity [14] 4.64% [at 11.6 µM] | activity change, negative = cytotoxicity [15] -3.49% [at 11.6 µM] | activity change, negative = cytotoxicity [16] -3.48% [at 11.6 µM]

O=c1[nH]ccc2nc(-c3ccc(CN4CCC(c5nc(-c6ccccn6)n[nH]5)CC4)cc3)c(-c3ccccc3)cc12
active: Potency [2] 5.17 µM
inactive: outcome [1] | outcome [3] | max response [4] -16.7% | outcome [5] | outcome [6] | outcome [7] | Potency [8] | Potency [9] | outcome [10] | Potency [11] | Potency [12] | Potency [14] | Potency [15] | Potency [16]

C/C=C(/C)C(=O)OC1CC(C)(C)CC2C3=CCC4C5(C)CCC(OC6OC(C)C(OC7OC(C(=O)O)C(O)C(OC8OC(CO)C(O)C(O)C8OC8OC(CO)C(O)C(O)C8O)C7O)C(O)C6O)C(C)(C)C5CCC4(C)C3(C)C(OC(=O)/C=C/C=C/C=C/CCC)C(OC(C)=O)C12CO (stereo not drawn)
inactive: max response [1] 3.68% | max response [2] 2.77% | outcome [3] | outcome [4] | outcome [5] | outcome [6] inactive [at 9.27 µM] | outcome [7] inactive [at 9.27 µM] | activity change, negative = cytotoxicity [8] -5.83% [at 6.55 µM] | activity change, negative = cytotoxicity [10] -6.51% [at 6.55 µM] | activity change, negative = cytotoxicity [11] 13.9% [at 6.55 µM] | activity change, negative = cytotoxicity [12] 0% [at 6.55 µM] | activity change, negative = cytotoxicity [13] -3.11% [at 6.55 µM] | activity change, negative = cytotoxicity [14] -5.73% [at 6.55 µM] | activity change, negative = cytotoxicity [15] -14.1% [at 6.55 µM] | activity change, negative = cytotoxicity [16] -0.509% [at 6.55 µM]

O=C(Nc1ccccc1)Nc1ccc(-c2ccc(C(=O)C3CCCC3C(=O)O)cc2)cc1 (stereo not drawn)
inactive: max response [1] -3.37% | max response [2] -9.05% | outcome [3] | outcome [4] | outcome [5] | outcome [6] | outcome [7] | Potency [8] | outcome [10] | Potency [11] | Potency [12] | Potency [13] | Potency [14] | Potency [15] | Potency [16]

Cc1ccc(-c2c(-c3nn(C)c4ncnc(N5CC[C@H](N6CCCCC6)C5)c34)cnn2C)cc1
inactive: max response [1] -0.469% | max response [2] -5.54% | outcome [3] | max response [4] -0.872% | outcome [5] | outcome [6] | outcome [7] | Potency [8] | outcome [10] | Potency [11] | Potency [12] | Potency [13] | Potency [14] | Potency [15] | Potency [16]

COC(=O)c1[nH]c(=O)c2ccccc2c1-c1ccc[nH]1
active: Potency [2] 20.6 µM
inactive: outcome [1] | outcome [3] | outcome [4] | outcome [5] | outcome [6] | outcome [7] | Potency [8] | Potency [9] | outcome [10] | Potency [12] | Potency [14] | Potency [15] | Potency [16]

C=C1[C@H](OC(C)=O)[C@H]2[C@@H](OC(C)=O)C(C)C[C@]2(OC(C)=O)C(=O)[C@H](C)/C=C/C(C)(C)C(=O)[C@H](OC(=O)C(C)C)[C@H]1OC(C)=O (stereo partly drawn)
inactive: max response [1] 2.65% | max response [2] -3.57% | outcome [3] | outcome [4] | outcome [5] | outcome [6] inactive [at 17.4 µM] | outcome [7] inactive [at 17.4 µM] | Potency [8] | Potency [9] | outcome [10] | Potency [11] | Potency [13] | Potency [14] | Potency [15] | Potency [16]
